hcDAF-12 act = H. contortus DAF-12 activation, primary screen; HEK293 hcDAF-12 lit1-tk-luc reporter, luminescence; 0% DMSO, 100% Δ7-dafachronic acid; activation, % at 6.8 µM; 370,000 compounds, 1.4% hits; AID 652067;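 active = activation above the mean of all tested compounds plus 3 SD, cut at about 5.5% in these data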
AHR activator = human AHR activation; P35869; AHR-responsive luciferase reporter cells, luminescence; activation, % at 5 µM; 320,000 compounds, 2.5% hits; AID 2796; in the data active = activation above about 47%
DAX1 inh-1 = NR0B1 (DAX1) inhibition; P51843; HEK293 Gal4-DAX1 luciferase reporter, luminescence; inhibition, % at 6.75 µM; 340,000 compounds, 0.99% hits; AID 504766;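 active = inhibition above the mean over all tested compounds plus 3 SD, cut at about 4.2% in these data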;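 note: inhibition shows as a rise in luminescence from relieved DAX1 repression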
DAX1 inh-2 = DAX1 (NR0B1) inhibition, primary screen. HEK293T StAR-luciferase reporter, SF-1/DAX-1 repression relief. inhibition, % at 6.8 µM. 370,000 compounds, 1.1% hits;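 active = inhibition above the mean over all tested compounds plus 3 SD, cut at about 3.6% in these data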;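 note: higher inhibition means more luminescence from relief of DAX-1 repression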
ssDAF12 agonist = activates DAF-12 receptor from parasite S. stercoralis; activation, % at 6.8 µM; 370,000 compounds, 1% hits; HEK293 ssDAF-12/GRIP1 lit1-tk-luc reporter, luminescence; % of 3 µM dafachronic acid response;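 active = activation above the mean over all tested compounds plus 3 SD, cut at about 0.9% in these data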
hgDAF12 agonist = agonists of H. glycines DAF-12 nuclear receptor. 370,000 compounds, 1.8% hits. HEK293 GAL4-hgDAF12 UAS-luciferase reporter, agonist luminescence; normalized to butyrate control. activation, % at 6.8 µM. AID 687014;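 active = activation above a cutoff set at the mean of all screened compounds plus 3 SD, cut at about 10% in these data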
Numbers stand for hits; i = inactive; nt = no result shown. Most compounds without a hit are left out; they make up all but 5.7% or so of the library.

SMILES	hcDAF-12 act	AHR activator	DAX1 inh-1	DAX1 inh-2	ssDAF12 agonist	hgDAF12 agonist
CCOc1ccc(NC(=O)c2cc3ccccc3cc2O)cc1	i	i	i	i	1.2	i
CC(OC(=O)C1=Cc2ccccc2OC1)C(=O)NC(C)(C)C (centres undefined)	i	i	i	i	i	i
CCCN1C(=O)c2n[nH]c(C)c2C1c1ccc(Br)cc1 (centres undefined)	i	nt	nt	i	i	i
O=C(CSc1nnc(CNC(=O)c2ccco2)o1)Nc1ccccc1C(F)(F)F	i	i	i	i	i	i
Cc1ccc(-n2nc3c(n2)/C(=N/O)CC/C3=N\O)cc1	i	i	i	4.4	i	12
O=C1N(c2ccccc2)CC2C(c3ccccc3)C(c3ccccc3)N3CCCC123 (centres undefined)	i	nt	nt	i	i	i
Cc1cc(C)n2c(SCC(O)=C(C#N)c3nc4ccccc4[nH]3)nnc2n1	i	nt	i	i	i	i
CC1CC(C)CN(CCCNC(=O)CN2C(=O)CSc3ccc(S(=O)(=O)N4CCCCC4)cc32)C1 (centres undefined)	i	i	i	3.6	i	i
CCOC(=O)c1sc(N/N=C/c2cc(Br)c(O)c(OC)c2)nc1C	i	67	i	i	i	i
NC(=O)CCn1c(C(=O)c2cc(Cl)c(N)c(Cl)c2)c2ccccc2[n+]1[O-]	i	76	i	i	i	i
CCCc1nc2ccc(Cl)cn2c1Cc1ccsc1	i	nt	nt	i	1.0	i
Cc1ccc(-n2ncc3c(SCc4ccccc4)ncnc32)cc1	6.5	i	i	i	i	12
COc1ccc(S(=O)(=O)N(C)C[C@@H]2Oc3c(NC(=O)Nc4cccc5ccccc45)cccc3C(=O)N([C@@H](C)CO)C[C@H]2C)cc1	i	nt	nt	nt	i	i
N/C(=N\OC(=O)c1ccc(F)cc1)c1nonc1N	i	i	i	i	i	i
CCc1cccc(CC)c1NC(=S)NCc1nc2ccccc2[nH]1	i	i	5.4	i	i	i
COC(=O)c1cc2c(c3c4cc(F)ccc4n(S(=O)(=O)c4ccccc4)c13)C(=O)N(Cc1ccccc1)C2	i	nt	nt	i	i	i
CCC(C(N)=NCCc1ccc(OC)c(OC)c1)c1ccccc1 (centres undefined)	i	nt	i	i	i	i
O=C1N=C(N2CCOCC2)S/C1=C/c1ccc(-c2ccc(F)cc2)o1	i	82.4	i	i	i	i
CCOC(=O)c1cnc2c(ccc3ccccc32)c1NCCCN(C)C	i	i	8.1	i	i	13.1
O=C(c1cc(Br)ccc1O)N1CCN(S(=O)(=O)Cc2ccccc2)CC1	i	i	i	i	i	i
COc1cc(C(=O)Oc2ccccc2/C=N/NC(=O)c2ccc(Cl)cc2Cl)cc(OC)c1OC	i	59.4	i	i	i	i
O=C(c1cc(-c2ccc(Cl)c(Cl)c2)on1)N1CCOCC1	i	i	i	i	i	i
Cc1ccccc1Nc1nnc(SCc2cc(=O)n3ccsc3n2)s1	i	i	i	i	i	i
COc1ccc(-c2cc(C(F)(F)F)nc(NCc3ccco3)n2)cc1OC	nt	i	i	nt	nt	nt
CCCC(=O)Nc1nc2c(OC)ccc(OC)c2s1	i	67.9	i	i	i	i
SMILES	hcDAF-12 act	AHR activator	DAX1 inh-1	DAX1 inh-2	ssDAF12 agonist	hgDAF12 agonist
CCCc1cc(NCCCn2ccnc2)n2nc(C)c(-c3ccccc3)c2n1	i	63	i	i	i	i
COC(=O)[C@]12C[C@H](CC(=O)NCCCCc3ccccc3)C(=O)N(Cc3ccccc3)C1=C[C@H](C(C)C)O[C@@H]2C1CC1	i	nt	nt	i	i	i
CCc1ccc(CSc2nccn2-c2ccccc2)cc1	i	i	i	i	i	i
CCOc1ccc(N=C(/C(C(=O)C(=O)N2CCOCC2)=C(\O)c2ccccc2)c2ccccc2)cc1	i	i	i	i	i	12
CCN(CC)c1ccc(-c2sc(Nc3ccccc3)n[n+]2-c2ccc(F)cc2)cc1	i	63.3	i	i	i	i
COc1ccc(C(=O)NCC(=O)Nc2ccc(-c3ccccc3)cc2)cc1	i	i	i	i	i	i
Clc1ccc(OCc2noc(-c3ccsc3)n2)c(Cl)c1	i	i	8.3	i	i	11
O=C(CSc1nnc2ccccn12)NC(=O)c1ccccc1Cl	i	i	i	i	i	i
CC1=NN(C(N)=S)C(=O)C1N=Nc1ccccc1 (centres undefined)	i	70.2	i	i	i	i
Cc1ccc(O)c(NC(=O)c2ccc3c(c2)C(=O)N(CC(C)C)C3=O)c1	i	73.3	i	i	i	i
O=C(O)CC(NC(=O)c1ccccc1NC(=O)c1ccccc1)C(=O)O (centres undefined)	i	i	i	i	i	i
O=C(C[n+]1ccccc1)N/N=C/c1ccccc1[N+](=O)[O-]	i	i	i	i	i	i
COc1ccc(CC(=O)NC2CCSc3ccccc32)c(OC)c1 (centres undefined)	i	i	7.7	i	i	i
Cc1ccc(NC(=O)CCCNC(=O)c2ccc(Cl)cc2)nc1	i	i	i	i	i	i
CCOc1cc(N2CCOCC2)c(OCC)cc1NC(=O)c1ccc2ccccc2n1	i	i	i	i	0.9	i
CCCOc1ccc(NC(=O)CC2Nc3ccccc3NC2=O)cc1 (centres undefined)	i	i	i	i	i	i
Nc1nonc1C(=O)N/N=C/c1ccc(Br)o1	i	i	i	i	i	i
COc1ccc2c(c1)oc(=O)c1cc(OC)ccc12	i	i	4.6	i	i	13
Cc1ccc(N2C(=N)/C(=C3/Nc4ccccc4S3)C(c3ccccc3)C2=O)cc1 (centres undefined)	i	i	i	i	i	i
Cc1onc(-c2ccccc2Cl)c1C(=O)Oc1cccc2cccnc12	i	i	i	i	i	i
CCCC(=O)Nc1nc(-c2ccc(OC)cc2)cs1	i	i	i	i	i	i
COc1ccccc1NS(=O)(=O)c1cccc(C(=O)N/N=C(\C)c2ccc(-n3ccnc3)cc2)c1	i	66.8	i	i	i	i
COc1ccc(Cc2c(-c3ccc(Cl)cc3)nc3cc(C)c(Br)c(C)n23)c(C)c1	i	nt	nt	i	0.9	13
FC(F)Oc1ccc(NC(=S)N2CCc3ccccc32)cc1	i	51	i	i	1.4	i
Cc1noc(C)c1C(=O)OCC(=O)/C=C1/N(C)c2ccccc2C1(C)C	i	nt	5.9	i	i	i
SMILES	hcDAF-12 act	AHR activator	DAX1 inh-1	DAX1 inh-2	ssDAF12 agonist	hgDAF12 agonist
CN(C)CCCNc1nc2cc(-c3ccc4c(ccn4C)c3)sc2c(=O)n1C	i	nt	nt	i	i	12
Cc1nnc2sc(-c3ccc(N(C)C)cc3)nn2c1=O	i	nt	i	i	i	12
COC(=O)c1c(-c2ccc(OC)cc2)sc2ccc(OC)cc12	i	i	i	i	1.6	i
Cc1ccc(N(Cc2cc(=O)[nH]c3ccccc23)C(=O)C(C)C)cc1	i	i	i	i	i	i
C=CCn1c(SCC(=O)Nc2ccc(F)cc2F)nc2c([nH]c3ccccc32)c1=O	i	i	i	i	1.9	i
O=C(CCN1C(=O)/C(=C/c2ccc(F)cc2)SC1=S)NNC(=O)c1cccnc1	i	i	4.3	i	i	i
COc1cccc(CN2CCNC(=O)C2CC(=O)N(C)CCC2CCOCC2)c1OC (centres undefined)	i	i	6.1	i	i	i
CCOc1ccc(C(=O)N/N=C/c2ccccc2[N+](=O)[O-])cc1	i	i	i	i	i	10.5
COc1ccc(CCc2nnc(CCC(=O)NCc3ccc4ncccc4c3)o2)cc1	i	i	i	i	i	i
COc1ccc(CCC(=O)Nc2ncc(C)s2)cc1	i	i	i	i	2.2	i

Bioassay records: PubChem BioAssay, The Scripps Research Institute Molecular Screening Center
